The supplement of paper PMC6658780
Structures can show the parent of a compound that is named as a salt. ± gives the standard deviation of the averaged measurements.

Each compound was assayed on Klebsiella pneumoniae NCTC-13439 (assay: percent growth inhibition of drug + antibiotic vs DMSO control; higher = more growth inhibition). Conditions: antibiotic (0.125x MIC): ciprofloxacin; 20 µM.

Row | Structure (SMILES) | percent growth inhibition
1 | Cc1c(F)c(N2CCNC(C)C2)cc2c1c(=O)c(C(=O)O)cn2C1CC1 (centres undefined) [Grepafloxacin] | 51.2 ± 18%
2 | N=C(NCCCCCCNC(=N)NC(=N)Nc1ccc(Cl)cc1)NC(=N)Nc1ccc(Cl)cc1 [Chlorhexidine] | 100.15 ± 0.021%
3 | NC1CCN(c2nc3c(cc2F)c(=O)c(C(=O)O)cn3-c2ccc(F)cc2F)C1 (centres undefined) [Tosufloxacin hydrochloride] | 99.03 ± 0.4%
4 | Cc1nc2n(c(=O)c1CCN1CCC(c3noc4cc(F)ccc34)CC1)CCCC2 [Risperidone] | -11.1 ± 3%
5 | NC1CCN(c2c(F)cc3c(=O)c(C(=O)O)cn(C4CC4)c3c2Cl)C1 (centres undefined) [Clinafloxacin] | 93.36 ± 0.75%
6 | CCN1CCN(c2cc3c(cc2F)c(=O)c(C(=O)O)cn3C2CC2)CC1 [Enrofloxacin] | 73.1 ± 13%
7 | NC(=O)N/N=C/c1ccc([N+](=O)[O-])o1 [Nitrofural] | 16.3 ± 2.7%
8 | O=C(OCC(O)CO)c1ccccc1Nc1ccnc2cc(Cl)ccc12 (centres undefined) [Glafenine hydrochloride] | 5.01 ± 4.3%
9 | CC(=O)CCCCn1c(=O)c2c(ncn2C)n(C)c1=O [Pentoxifylline] | 5.4 ± 5.5%
10 | C#C[C@]1(OC(C)=O)CC[C@H]2[C@@H]3CCC4=CC(=NO)CC[C@@H]4[C@H]3CC[C@@]21CC (mixture of isomers) [Norgestimate] | 4.4 ± 13%
11 | COc1c(N2C[C@@H]3CCCN[C@@H]3C2)c(F)cc2c(=O)c(C(=O)O)cn(C3CC3)c12 [Moxifloxacin] | 99.24 ± 0.54%
12 | COc1c(N2CCNC(C)C2)c(F)cc2c(=O)c(C(=O)O)cn(C3CC3)c12 (centres undefined) [Gatifloxacin] | 96.7 ± 1.2%

Same assay, conditions: antibiotic (0.125x MIC): tigecycline; 7 µM

Row | Structure (SMILES) | percent growth inhibition
13 | Cc1c(F)c(N2CCNC(C)C2)cc2c1c(=O)c(C(=O)O)cn2C1CC1 (centres undefined) [Grepafloxacin] | 7.09 ± 6.5%
14 | NC1CCN(c2c(F)cc3c(=O)c(C(=O)O)cn(C4CC4)c3c2Cl)C1 (centres undefined) [Clinafloxacin] | 14.4 ± 11%
15 | CCN1CCN(c2cc3c(cc2F)c(=O)c(C(=O)O)cn3C2CC2)CC1 [Enrofloxacin] | 7.12 ± 1.8%
16 | CC(=O)CCCCn1c(=O)c2c(ncn2C)n(C)c1=O [Pentoxifylline] | 1.34 ± 3.2%
17 | C[C@H](N)[C@H](O)c1cccc(O)c1 [Metaraminol bitartrate] | 8.48 ± 9.5%
18 | COc1c(N2C[C@@H]3CCCN[C@@H]3C2)c(F)cc2c(=O)c(C(=O)O)cn(C3CC3)c12 [Moxifloxacin] | 14.4 ± 14%
19 | COc1c(N2CCNC(C)C2)c(F)cc2c(=O)c(C(=O)O)cn(C3CC3)c12 (centres undefined) [Gatifloxacin] | 17.5 ± 19%
